# Where “and” joins values, the source holds several entries; their conditions need not be identical. Identical values can stand only once. In all, about 3,200 compounds went through this assay and about 300 (9.4%) showed activity. The sample holds actives, similar compounds and a random draw of the others, so the mix is not that of the screen.
# Tested on: A673/TR/shEF
# Assay: cell viability (LOESS-normalised, relative to median of negative controls) (log2 ratio); higher = more viable cells (less compound effect), active = hit call of the paper (over 3 MAD below the median)
# Settings: treatment time: 72 h
# Summary of the method: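 A673/TR/shEF Ewing sarcoma cells (1,500 per well, 384-well plates) were grown with or without doxycycline to induce EWS-FLI1 shRNA knockdown, starting 24 h before compounds. Library compounds at two or more concentrations, with DMSO controls, were added for three days. Cell viability was read by CellTiter-Glo luminescence on an Envision reader, then LOESS-corrected per plate, divided by the median of negative controls and log2-transformed. Hits were wells at least three median absolute deviations from the median of all screened wells.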
# [1] = 0.25 µM, library screen: screen1, EWS-FLI1 expression: high (no doxycycline)
# [2] = 0.25 µM, library screen: screen1, EWS-FLI1 expression: low (doxycycline-induced shRNA knockdown)
# [3] = 2.5 µM, library screen: screen1, EWS-FLI1 expression: high (no doxycycline)
# [4] = 2.5 µM, library screen: screen1, EWS-FLI1 expression: low (doxycycline-induced shRNA knockdown)
# [5] = 0.025 µM, library screen: screen1, EWS-FLI1 expression: high (no doxycycline)
# [6] = 0.025 µM, library screen: screen1, EWS-FLI1 expression: low (doxycycline-induced shRNA knockdown)
# [7] = 0.25 µM, library screen: screen2, EWS-FLI1 expression: high (no doxycycline)
# [8] = 0.25 µM, library screen: screen2, EWS-FLI1 expression: low (doxycycline-induced shRNA knockdown)
# [9] = 2.5 µM, library screen: screen2, EWS-FLI1 expression: high (no doxycycline)
# [10] = 2.5 µM, library screen: screen2, EWS-FLI1 expression: low (doxycycline-induced shRNA knockdown)
# [11] = 25 µM, library screen: screen1, EWS-FLI1 expression: high (no doxycycline)
# [12] = 25 µM, library screen: screen1, EWS-FLI1 expression: low (doxycycline-induced shRNA knockdown)
smiles,measurement,setting,value
CC(=O)c1c(C(C)=O)c(C)n(-c2cc(C)cc(C)c2)c1C,cell viability (log2),[1],0.0993 (inactive)
same,cell viability (log2),[2],0.13 (inactive)
same,cell viability (log2),[3],0.0722 (inactive)
same,cell viability (log2),[4],0.0963 (inactive)
CC(C)N1C(=O)C(=Cc2ccc(F)cc2)SC1=S,cell viability (log2),[1],0.0751 (inactive)
same,cell viability (log2),[2],0.059 (inactive)
same,cell viability (log2),[3],0.129 (inactive)
same,cell viability (log2),[4],-0.0496 (inactive)
O=S(=O)(c1cccc2c(I)cccc12)N1CCCNCC1,cell viability (log2),[5],0.188 (inactive)
same,cell viability (log2),[6],-0.167 (inactive)
same,cell viability (log2),[1],0.201 (inactive)
same,cell viability (log2),[2],-0.255 (inactive)
same,cell viability (log2),[7],0.178 (inactive)
same,cell viability (log2),[8],0.133 (inactive)
same,cell viability (log2),[3],-0.248 (active)
same,cell viability (log2),[4],-0.111 (inactive)
same,cell viability (log2),[9],0.0746 (inactive)
same,cell viability (log2),[10],0.0593 (inactive)
same,cell viability (log2),[11],-0.335 (active)
same,cell viability (log2),[12],-0.197 (active)
c1cc(CN2CCCNCCNCCCNCC2)ccc1CN1CCCNCCNCCCNCC1,cell viability (log2),"0.103 µM, library screen: screen3, EWS-FLI1 expression: high (no doxycycline)",0.00595 (inactive)
same,cell viability (log2),"0.103 µM, library screen: screen3, EWS-FLI1 expression: low (doxycycline-induced shRNA knockdown)",0.0496 (inactive)
same,cell viability (log2),"0.308 µM, library screen: screen3, EWS-FLI1 expression: high (no doxycycline)",0.0705 (inactive)
same,cell viability (log2),"0.308 µM, library screen: screen3, EWS-FLI1 expression: low (doxycycline-induced shRNA knockdown)",0.00482 (inactive)
same,cell viability (log2),"0.926 µM, library screen: screen3, EWS-FLI1 expression: high (no doxycycline)",0.086 (inactive)
same,cell viability (log2),"0.926 µM, library screen: screen3, EWS-FLI1 expression: low (doxycycline-induced shRNA knockdown)",0.0433 (inactive)
same,cell viability (log2),"2.8 µM, library screen: screen3, EWS-FLI1 expression: high (no doxycycline)",0.0246 (inactive)
same,cell viability (log2),"2.8 µM, library screen: screen3, EWS-FLI1 expression: low (doxycycline-induced shRNA knockdown)",0.0244 (inactive)
same,cell viability (log2),"8.3 µM, library screen: screen3, EWS-FLI1 expression: high (no doxycycline)",0.0572 (inactive)
same,cell viability (log2),"8.3 µM, library screen: screen3, EWS-FLI1 expression: low (doxycycline-induced shRNA knockdown)",0.0352 (inactive)
same,cell viability (log2),"25 µM, library screen: screen3, EWS-FLI1 expression: high (no doxycycline)",0.0828 (inactive)
same,cell viability (log2),"25 µM, library screen: screen3, EWS-FLI1 expression: low (doxycycline-induced shRNA knockdown)",0.0617 (inactive)
O=S(=O)(c1cccc2cnccc12)N1CCNCC1,cell viability (log2),[7],0.166 (inactive)
same,cell viability (log2),[8],0.045 (inactive)
same,cell viability (log2),[9],0.145 (inactive)
same,cell viability (log2),[10],0.0254 (inactive)
O=S(=O)(c1cccc2c(Cl)cccc12)N1CCCNCC1,cell viability (log2),[5],0.198 (inactive)
same,cell viability (log2),[6],-0.106 (inactive)
same,cell viability (log2),[1],0.179 (inactive)
same,cell viability (log2),[2],-0.113 (inactive)
same,cell viability (log2),[7],0.275 (inactive)
same,cell viability (log2),[8],0.144 (inactive)
same,cell viability (log2),[3],-0.211 (active)
same,cell viability (log2),[4],-0.13 (inactive)
same,cell viability (log2),[9],0.128 (inactive)
same,cell viability (log2),[10],0.122 (inactive)
same,cell viability (log2),[11],-0.331 (active)
same,cell viability (log2),[12],-0.103 (inactive)
O=S(=O)(c1cccc2cnccc12)N1CCCNCC1,cell viability (log2),[5],0.279
same,cell viability (log2),[6],-0.0219 (inactive)
same,cell viability (log2),[1],0.333
same,cell viability (log2),[2],-0.0194 (inactive)
same,cell viability (log2),[3],-0.187 (active)
same,cell viability (log2),[4],0.0781 (inactive)
same,cell viability (log2),[11],-0.284 (active)
same,cell viability (log2),[12],0.0444 (inactive)
CC1CNCCN1S(=O)(=O)c1cccc2cnccc12 (configuration not stated),cell viability (log2),[5],0.354
same,cell viability (log2),[6],0.0557 (inactive)
same,cell viability (log2),[1],0.301
same,cell viability (log2),[2],0.0236 (inactive)
same,cell viability (log2),[7],0.145 (inactive) and 0.204 (inactive)
same,cell viability (log2),[8],0.0425 (inactive) and 0.187 (inactive)
same,cell viability (log2),[3],-0.0561 (inactive)
same,cell viability (log2),[4],0.0655 (inactive)
same,cell viability (log2),[9],0.0837 (inactive) and 0.258 (inactive)
same,cell viability (log2),[10],0.0573 (inactive) and 0.209 (inactive)
same,cell viability (log2),[11],-0.155 (active)
same,cell viability (log2),[12],0.112 (inactive)
CC(C)CCC[C@@H](C)[C@H]1CC[C@H]2[C@@H]3CC[C@H]4C[C@H](O)CC[C@]4(C)[C@H]3CC[C@]12C,cell viability (log2),[1],0.14 (inactive)
same,cell viability (log2),[2],0.0986 (inactive)
same,cell viability (log2),[3],0.118 (inactive)
same,cell viability (log2),[4],0.0759 (inactive)
